# Experimental data published in PubChem BioAssay AID651567 (National Center for Advancing Translational Sciences (NCATS), 2012).
# Hit rate of the full screen: of about 1,200 compounds, about 10 (0.8%) were called active. About 4% were inconclusive and are not listed. This is one part of a sample in which actives are shown more often than they occur. The call rests on the fitted dose curve; in most records, active means well fitted inhibition curve with a large enough effect; inconclusive means small, poorly fitted or top-dose-only effect; inactive means no such curve, though single readings can be large or run the other way.
# Assay: qHTS Assay to Find Inhibitors of Chronic Active B-Cell Receptor Signaling: Hit Validation in OCI-Ly3 Assay
# Details: OCI-Ly3 IkB-luciferase reporter, Chroma-Glo luminescence, 4 h; series mostly up to 46.1 µM; activity change, negative = inhibition: at the top concentration
# Excerpt: Diffuse large B-cell lymphoma (DLBCL) is the most common category of non-Hodgkin lymphoma, with ~20,000 new cases per year in the United States. DLBCL should be regarded as a collection of different neoplasms. Microarray gene expression analysis has defined two principal types of DLBCL, named for their similarity to normal B cell stages or activation states: a germinal center B-cell (GCB) type, and an activated B-cell (ABC) type. In ABC-DLBCL, a constitutive high-level activity of the NF-kappaB family of transcription factors has been observed (1) and NF-kappaB target genes are more highly expressed in ABC primary tumors than in GCB tumors. Functional studies have shown a constitutive high-level activity of the IkappaB (inhibitor of kappa-B) kinase (IKK) complex. […] Further analysis of DLBCL primary tumors for NF-kappaB target gene expression imply that although CARD11 is required for constitutive IKK activity in all ABC-DLBCL lines, mutations in CARD11 may be the root cause of IKK activation only in lines or tumors with such mutations. In other words, CARD11 mutations may explain NF-kappaB activation in only 10% of ABC-DLBCL cases. […] This process has been termed 'chronic active BCR signaling' (CABS). The goal of this screen is to find small-molecule inhibitors of the CABS pathway found in ABC-DLBCL lines using a cell-based assay that measures IkappaBalpa stability, which has already been extensively validated in the OCI-Ly3 line (PubChem AID:445; REF: 4). […] Hits from the primary screen were tested in this selectivity secondary assay. NIH Molecular Libraries Probe Production Network [MLPCN] NIH Chemical Genomics Center [NCGC] MLPCN Grant: R03 DA031086 PI Name: Dr. R. Eric Davis
# Cells were seeded in 1536-well plates at 5000 cells/3ul in IMDM medium containing 0.5% FBS, w/o phenol red, L-glutamine, 25 mM HEPES, 3 mg/ml sodium bicarbonate. After centrifugation for 1 min. at 1000 rpm, 23 nl of compounds or DMSO were delivered to each well using a pin tool. Then 1ul 80ng/ml doxycycline was dispensed into white solid 1536-well plates and the plates were incubated at 37C/5% C02 in a cell incubator for 4 hrs. Then 4 ul Chroma-Glo luminescent substrate mix (Promega) was added to each well. The plate was incubated at R.T. for 10-15 min. The plates were measured on a ViewLux plate reader for green luminescence (540/20 nm filter) and red luminescence (618/8 nm filter). The green and red luminescent signals were corrected for red and green luminescence filter overlap using previously determined filter calibration constants (determined using the procedure outlined in the Promega Technical Manual). The %Activity was determined from the ratio of corrected green/red luminescent values. Green luminescent and ratio %Activity was determined by normalizing to the difference in signal between basal cells (0% Activity) and cells incubated with 10 uM of the proteasome inhibitor MG-132 (100% Activity). Red luminescent %Activity was normalized to the difference between red luminesence in basal cells (0%Activity) and zero luminescence (-100% Activity). Concentration-response curves were fitted to the signals arising from the green luminescence (I-kappa-B-alpha-luciferase fusion; IkB-luc) and the red luminescence (unfused luciferase; luc) as well as the calculated ratio. The concentration-effect curves were then classified based on curve quality (r2), response magnitude and degree of measured activity. Compounds were then categorized based on their concentration-response curves for all three datasets (Ikb-luc, luc and ratio).
# On the % scale 0 is the no-effect control and ±100 the full control effect; potency means the concentration at half of the fitted maximal effect.
Compound,"activity change, negative = inhibition",Potency
O=C(CNC(=O)c1ccco1)N=Nc1c(O)n(CCc2ccccc2)c2ccccc12,-1.99% (inactive),
CN(CC(=O)O/N=C(\N)c1ccccn1)S(=O)(=O)c1cc(Cl)ccc1Cl,-0.248% (inactive),
COc1cc2c(cc1OC)C(c1ccc(OC)c(OC)c1OC)CC(=O)N2 (centres undefined),-0.252% (inactive),
CCn1c(O)c(N=NC(=S)NCC2CCCO2)c2ccccc21 (centres undefined),,20.6 µM (active)
CNc1nc(-c2ccc(OC)cc2)c(-c2ccc(OC)cc2)s1,-0.769% (inactive),
COc1cccc(CSc2nc3ccccc3cc2C=O)c1,-1.56% (inactive),
COc1cc(Cc2nccc3cc(OC)c(OC)cc23)c(NC(C)=O)cc1OC,-0.252% (inactive),
CCOC(=O)COc1cccc2c(=O)n(CC(=O)NCc3ccc(F)cc3)ccc12,-1.96% (inactive),
Cc1cc(Cl)n2c(nc3cc(F)c(F)cc32)c1C#N,0.844% (inactive),
COc1ccc(/C=C/C(=O)Nc2ccc(-n3nncc3-c3ccc(OC)c(OC)c3)cc2)cc1OC,-1.06% (inactive),
COc1ccc(CN2C[C@H]3CCCN3c3cc(Br)ccc3S2(=O)=O)cc1,-3.64% (inactive),
CCOc1cc(CNc2ccc3c(c2)OCCO3)cc(Br)c1OCC,-7.23% (inactive),
COc1ccc(NC(=O)C(=O)NCC2CCCN2S(=O)(=O)c2ccc(C)cc2)cc1 (centres undefined),-2.59% (inactive),
CCCCC[C@H](O)/C=C/C1=C(CCCCCCC(=O)O)C(=O)CC1,-0.832% (inactive),
CCCc1oc2ccc(NS(=O)(=O)c3ccc(OC)cc3)cc2c1C(=O)OCC,-4.35% (inactive),
CC(=O)Nc1cc(N=Cc2ccc(O)cc2O)c(Cl)cc1Cl,,14.6 µM (active)
CC(=O)N1c2ccc(C)cc2C(c2ccccc2)CC1C (centres undefined),-2.03% (inactive),
CCOCCOC(=O)c1[nH]c2c(c1C)C(=O)CC(c1ccccc1)C2 (centres undefined),-0.56% (inactive),
COc1ccc(C)cc1Nc1cc(C)nc2ncnn12,-1.77% (inactive),
COc1cc(OC)cc(C(=O)NCC(=O)N2CC=C(c3ccccc3)CC2)c1,-2.46% (inactive),
CCOC(=O)c1ccc(-c2c(-c3cc(OC)c(OC)c(OC)c3)noc2C)cc1F,-3.94% (inactive),
Cc1ccccc1NC(=S)N=Nc1c(O)n(C)c2ccc(S(=O)(=O)N3CCOCC3)cc12,-18.4% (inactive),
Cc1cc(Cl)n2c(nc3ccccc32)c1C#N,-0.275% (inactive),
CCOc1c(Br)cc(CNc2ccc3c(c2)OCCO3)cc1OC,-4.18% (inactive),
CC[C@]12c3[nH]c4cc(CCC(=O)N(C)C)ccc4c3CCN1C(=O)[C@@H](CC(=O)NCC13CC4CC(CC(C4)C1)C3)C[C@@H]2C(=O)N1CCN(C(=O)c2ccco2)CC1,-3.16% (inactive),
CC(C)N1C(=O)/C(=C\c2nc3ccccc3c(=O)[nH]2)c2ccccc21,-26.8% (inactive),
COc1ccccc1NC(=O)N1CCC(c2nc3cc(C)c(C)cc3[nH]2)CC1,-3.12% (inactive),

Compound,"activity change, negative = inhibition",Potency
COc1ccc(CCNc2oc(-c3ccc(OC)c(OC)c3)nc2P(=O)(OC)OC)cc1OC,0.113% (inactive),
CCOC(=O)C1=C(O)c2ccccc2C(=O)/C1=C\c1ccc(CC)cc1,-7.74% (inactive),
Cc1cc(C)c(S(=O)(=O)Nc2ccc3c4c(cccc24)CC3)c(C)c1,-5.19% (inactive),
Cc1ccc(NC(=O)c2ccco2)c([N+](=O)[O-])c1,0.0255% (inactive),
O=C(O)CCCN1C(=O)/C(=C\c2ccccc2OCc2ccccc2)SC1=S,-3.44% (inactive),
CCO[C@H]1OC(C(=O)NCc2nc3ccccc3[nH]2)=C[C@@H](C2CC2)[C@@H]1CCCO,-0.732% (inactive),
COc1cc(/C=C\C(=O)OCn2nnc3ccccc3c2=O)cc(OC)c1OC,-4.34% (inactive),
COc1ccccc1-c1nnc(Nc2nc3c(OC)cccc3s2)o1,14.5% (inactive),
NNC(=O)c1[nH]c2ccccc2c1-c1ccccc1,-4.38% (inactive),
CCN(CC)c1ccc2c(C)c(CO)c(=O)oc2c1,-0.0824% (inactive),
S=c1nc2ccccc2c2nc(-c3ccccc3)[nH]n12,18.3% (inactive),
COc1ccc(C(=O)/C=C/c2ccc(OC)c(Cn3nnc4ccccc43)c2)cc1,,16.4 µM (active)
COc1ccc(OC)c(C2CC(=O)c3c([nH]c(C(=O)OC(C)C)c3C)C2)c1 (centres undefined),-5.41% (inactive),
COc1ccc(-c2noc(CSc3nc(N)c(-c4ccccc4)c(=O)[nH]3)n2)cc1,-0.936% (inactive),
CC1=Nc2cc(C(=O)NCc3ccco3)ccc2Sc2ccc(C)cc21,-2.52% (inactive),
COc1ccc(-c2noc(CSc3nc(N)c(-c4ccccc4)c(=O)[nH]3)n2)cc1OC,-0.927% (inactive),
Cc1ccc(NC(=S)NNC(=S)Nc2ccc(C)cc2C)cc1,-5.8% (inactive),
Oc1cccc(/C=N/Nc2ccc(Cl)nn2)c1O,,20.6 µM (active)
O=C1OCC2=C1C(c1ccc(F)cc1)c1cc3c(cc1N2)OCO3 (centres undefined),-4.57% (inactive),
COc1ccc(/C=C/C(=O)c2cc(F)ccc2OC(=O)c2ccc(OC)c(OC)c2)cc1OC,-5.26% (inactive),
Cc1cccc(NC(=O)c2ccc(C(=O)Nc3cccc(C)c3)nc2)c1,-0.935% (inactive),
Cc1nn(-c2ccccc2)c(C)c1/C=N/NC(=O)c1cc(-c2cccs2)[nH]n1,,18.4 µM (active)
COc1ccc(C2=Nn3c(nnc3-c3ccccc3OC)SC2)cc1OC,-2.26% (inactive),
COCCn1nnnc1C(C(C)C)N(Cc1ccccc1)Cc1cc2cc(OC)ccc2[nH]c1=O (centres undefined),-1.07% (inactive),
Cc1cccc(NS(=O)(=O)c2ccc(-c3cnc(C4CC4)o3)cc2)c1C,-14.9% (inactive),
CCOC(=O)c1c(C)sc2c1N(C(C)=O)c1cc(Cl)ccc1S2,-1.47% (inactive),
Cc1ccc(NC(=S)N/N=C/c2c(Cl)cccc2Cl)c(C)c1,-4.26% (inactive),

Compound,"activity change, negative = inhibition",Potency
CN(C)c1ccc(-c2nn3c(-c4ccccc4Cl)nnc3s2)cc1,-2.19% (inactive),
Cc1cccc(N(C)S(=O)(=O)c2ccc(-c3cnc(C4CC4)o3)cc2)c1,-6.59% (inactive),
Cc1ccc(OC/C(=N\O)C(C)(C)C)c([N+](=O)[O-])c1,-0.43% (inactive),
C=C1C(O)[C@@H]2O[C@]3(CC[C@H](/C=C/C(C)[C@@H]4CC(C)=CC5(O[C@H](C[C@@](C)(O)CO)CCC5O)O4)O3)CC[C@H]2O[C@@H]1C(O)CC(C)[C@H]1OC2(CCCCO2)CCC1C (some centres undefined),-6.02% (inactive),
CCc1nc2ccccc2c(C(=O)OCc2nc3ccccc3c(=O)[nH]2)c1C,-2.85% (inactive),
COc1cc(C(=O)N2CCN(c3cc(Cl)ccc3Cl)CC2)cc(OC)c1OC,-4.65% (inactive),
COc1ccc(-c2c(C)nn3c(N)c(C#N)cnc23)cc1OC,0.123% (inactive),
COc1ccc2c(c1)sc1nc(-c3ccccc3)cn12,16.8% (inactive),
CCOC(=O)C1CCN(S(=O)(=O)c2c(Cl)ccc3nonc23)CC1,1.28% (inactive),
Cc1ccc(O)c(N=Nc2nccs2)c1,,16.4 µM (active)
CC[C@]12c3[nH]c4cc(CCC(=O)N(C)C)ccc4c3CCN1C(=O)[C@@H](CC(=O)NC(C)(C)C)C[C@@H]2C(=O)N1CCN(C(=O)c2ccco2)CC1,-2.11% (inactive),
CC(C)Oc1ccccc1C1CC(=O)Nc2cc3c(cc21)OCCO3 (centres undefined),-4.7% (inactive),
COc1ccc(/C=C/C(=O)c2cc(Br)ccc2OC(=O)c2ccco2)cc1OC,-26.8% (inactive),
CCN1C(=O)C(O)(C2COC(C)(C)CC2=O)c2cc(Br)ccc21 (centres undefined),-6.91% (inactive),
NC(=S)N=Nc1c(O)n(CCCl)c2ccccc12,-0.383% (inactive),
O=c1cc(-c2cccc(F)c2)[nH]c2ccccc12,-3.48% (inactive),
COc1ccc2c(c1)c(/C=N/Nc1nc3ccccc3[nH]1)c(C)n2C,-10% (inactive),
COc1ccc(C=C2c3ccccc3C(=O)c3ccccc32)c(OC)c1,-2.64% (inactive),
O=C(/C=C/c1ccc(O)cc1)c1ccc(O)cc1O,,16.4 µM (active)
Cc1cccc(C)c1NS(=O)(=O)c1ccc(-c2cnc(C3CC3)o2)cc1,-5.58% (inactive),
CCc1ccccc1NC(=S)N=Nc1c(O)n(C)c2ccc(S(=O)(=O)N3CCOCC3)cc12,-9.04% (inactive),
COc1cc2c(c(OC)c1OC)-c1ccc(OC)c(=O)cc1[C@@H](N(C)CC#CCO)CC2,-1.53% (inactive),
C=CCNc1ncnc2c1ncn2C1OC(CO)C(O)C1O (centres undefined),-1.82% (inactive),
CC1=CC(C)(C)N2C(=O)C(=O)c3cc(OC(=O)c4ccco4)cc1c32,-12.4% (inactive),
Cc1ccc(/C=C/C(=O)c2nc3ccccc3[nH]2)cc1,-4.37% (inactive),
